Assay results as given in PubChem BioAssay (EPA / NIEHS).
Results filed as inconclusive are left out. Activity calls are given as the source filed them. The calls were made as follows, unless noted: active = hit-call score of the fitted dose curve at least 0.9, where 1 is the maximum; inactive = score below 0.9.

Tests used:
[1] = biological target: Nucleoli Translocation, AR (gene 367) (UniProt P10275); assay: UPITT_HCI_U2OS_AR_TIF2_Nucleoli_Antagonist: University of Pittsburgh U2OS Androgen Receptor-Transcriptional Intermediary Factor 2 (AR-TIF2) Antagonism High Content Imaging Assay for Nucleoli Translocation (AID 2283997; active = hit-call score of the fitted dose curve at least 0.9, where 1 is the maximum)
Procedure, shortened: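 Antagonism is read as loss of nucleolar AR-RFP signal relative to DHT, imaged in U2OS cells also carrying GFP-TIF2. Compounds screened at 20 uM final, 0.2% DMSO; primary actives retested in triplicate.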

[2] = biological target: Nucleoli Translocation, AR (gene 367) (UniProt P10275); assay: UPITT_HCI_U2OS_AR_TIF2_Nucleoli_Agonist: University of Pittsburgh U2OS Androgen Receptor-Transcriptional Intermediary Factor 2 (AR-TIF2) Agonism High Content Imaging Assay for Nucleoli Translocation (AID 2283998; active = hit-call score of the fitted dose curve at least 0.9, where 1 is the maximum)
Procedure, shortened: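 High-content images quantify nucleolar accumulation of RFP-fused AR in cells also expressing GFP-TIF2; the endpoint is fitted as signal gain versus DMSO controls across final concentrations of 0.195 to 50 uM.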

[3] = system: DIO1 (gene 1733); assay: CCTE_GLTED_hDIO1: CCTE's human Deiodinase 1 (DIO1) Inhibition Assay, Great Lakes Toxicology and Ecology Division (GLTED) Lab (AID 2283987; active = hit-call score of the fitted dose curve at least 0.9, where 1 is the maximum;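 also: isolated human DIO1 enzyme in a cell-free setup rather than cells; enzyme activity read as free iodide liberated from substrate via Sandell-Kolthoff colorimetry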)
Procedure, shortened: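 Chemicals are tested on human DIO1 without cells for 3 h. Uninhibited enzyme frees iodide, which speeds cerium(IV) reduction by arsenic and is read by spectrophotometry.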

[4] = CCTE_Harrill_HTTr_Viability_DMEM_6hr: (Pilot) CCTE's 6-hour Cell Viability Assessment for the High-Throughput Transcriptomics (HTTr) Platform, in MCF-7 cells cultured in DMEM + 10% fetal bovine serum, Harrill Lab (AID 2283973)
Procedure, shortened: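 Propidium iodide uptake imaged by high-content analysis after six hours of chemical treatment in an eight-concentration series. Cells: MCF-7 grown in DMEM with 10% fetal bovine serum; DMSO as baseline.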

[5] = CCTE_Harrill_HTTr_Viability_DMEM_12hr: (Pilot) CCTE's 12-hour Cell Viability Assessment for the High-Throughput Transcriptomics (HTTr) Platform, in MCF-7 cells cultured in DMEM + 10% fetal bovine serum, Harrill Lab (AID 2283974)
Procedure, shortened: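 Propidium iodide dye exclusion imaged by high-content microscopy after 12 h chemical exposure (eight concentrations) of MCF-7 cells grown in DMEM plus 10% FBS; values fitted in both directions relative to DMSO.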

[6] = CCTE_Harrill_HTTr_Viability_DMEM_24hr: (Pilot) CCTE's 24-hour Cell Viability Assessment for the High-Throughput Transcriptomics (HTTr) Platform, in MCF-7 cells cultured in DMEM + 10% fetal bovine serum, Harrill Lab (AID 2283975)
Procedure, shortened: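 Pilot study: propidium iodide dye exclusion, imaged by high content microscopy, after 24 h compound exposure (eight concentrations) in MCF-7 cultured in DMEM + 10% fetal bovine serum; DMSO served as negative control and baseline.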

[7] = CCTE_Harrill_HTTr_Viability_PRF_DMEM_6hr: (Pilot) CCTE's 6-hour Cell Viability Assessment for the High-Throughput Transcriptomics (HTTr) Platform, in MCF-7 cells cultured phenol red-free DMEM + 10% charcoal-stripped fetal bovine serum, Harrill Lab (AID 2283976)
Procedure, shortened: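 Membrane integrity by high-content imaging of propidium iodide uptake, six hours after dosing with eight concentrations. Cells: MCF-7 grown in phenol red-free DMEM plus 10% charcoal-stripped serum; DMSO serves as baseline for bidirectional fits.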

[8] = CCTE_Harrill_HTTr_Viability_PRF_DMEM_12hr: (Pilot) CCTE's 12-hour Cell Viability Assessment for the High-Throughput Transcriptomics (HTTr) Platform, in MCF-7 cells cultured in phenol red-free DMEM + 10% charcoal-stripped fetal bovine serum, Harrill Lab (AID 2283977)
Procedure, shortened: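 Membrane integrity was scored via propidium iodide dye exclusion imaging, fitted in both directions relative to DMSO. Compounds ran as eight-point dilutions for 12 hours on MCF-7 grown in phenol red-free DMEM plus 10% charcoal-stripped serum.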

[9] = CCTE_Harrill_HTTr_Viability_PRF_DMEM_24hr: (Pilot) CCTE's 24-hour Cell Viability Assessment for the High-Throughput Transcriptomics (HTTr) Platform, in MCF-7 cells cultured in phenol red-free DMEM + 10% charcoal-stripped fetal bovine serum, Harrill Lab (AID 2283980)
Procedure, shortened: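 Propidium iodide exclusion imaged at 24 h after dosing scores viability; cells were MCF-7 grown in phenol red-free DMEM plus 10% charcoal-stripped serum, tested in eight concentrations, fitted in both directions against DMSO.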

[10] = CCTE_Harrill_HTTr_Apoptosis_DMEM_6hr: (Pilot) CCTE's 6-hour Apoptosis Assessment for the High-Throughput Transcriptomics (HTTr) Platform, in MCF-7 cells cultured in DMEM + 10% fetal bovine serum, Harrill Lab (AID 2283981)
Procedure, shortened: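 MCF-7 cells grown in DMEM + 10% FBS were exposed for 6 hours to an eight-point dilution series. CellEvent Caspase 3/7 Green signal was imaged; activity fitted bidirectionally against DMSO.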

[11] = CCTE_Harrill_HTTr_Apoptosis_DMEM_12hr: (Pilot) CCTE's 12-hour Apoptosis Assessment for the High-Throughput Transcriptomics (HTTr) Platform, in MCF-7 cells cultured in DMEM + 10% fetal bovine serum, Harrill Lab (AID 2283982)
Procedure, shortened: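 Caspase-3/7 activity was measured by high-content imaging (CellEvent Caspase 3/7 Green) after a 12-hour exposure of MCF-7 cells grown in DMEM with 10% FBS. Eight-point concentration series, fitted bidirectionally against vehicle.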

[12] = CCTE_Harrill_HTTr_Apoptosis_DMEM_24hr: (Pilot) CCTE's 24-hour Apoptosis Assessment for the High-Throughput Transcriptomics (HTTr) Platform, in MCF-7 cells cultured in DMEM + 10% fetal bovine serum, Harrill Lab (AID 2283983)
Procedure, shortened: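 Caspase-3/7 activity read by high-content imaging (CellEvent Green reagent) 24 h after dosing. MCF-7 cells grown in DMEM with 10% FBS received an eight-point concentration series; fits were bidirectional versus DMSO.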

[13] = CCTE_Harrill_HTTr_Apoptosis_PRF_DMEM_6hr: (Pilot) CCTE's 6-hour Apoptosis Assessment for the High-Throughput Transcriptomics (HTTr) Platform, in MCF-7 cells cultured phenol red-free DMEM + 10% charcoal-stripped fetal bovine serum, Harrill Lab (AID 2283984)
Procedure, shortened: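 Caspase-3/7 activity (CellEvent Green) read by high-content imaging 6 h after dosing, eight concentrations. Cells: MCF-7, phenol red-free DMEM with 10% charcoal-stripped serum. Curves fit both directions against DMSO.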

[14] = CCTE_Harrill_HTTr_Apoptosis_PRF_DMEM_24hr: (Pilot) CCTE's 24-hour Apoptosis Assessment for the High-Throughput Transcriptomics (HTTr) Platform, in MCF-7 cells cultured in phenol red-free DMEM + 10% charcoal-stripped fetal bovine serum, Harrill Lab (AID 2283986)
Procedure, shortened: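 Eight concentrations tested for 24 h on MCF-7 grown in charcoal-stripped serum, phenol red-free DMEM. High content imaging of CellEvent Caspase 3/7 Green signal gives apoptosis read-out, fitted both ways relative to DMSO.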

Chain of Nucleoli Translocation, AR (gene 367) (P10275 whole entry, looked up, the tested form may be a part): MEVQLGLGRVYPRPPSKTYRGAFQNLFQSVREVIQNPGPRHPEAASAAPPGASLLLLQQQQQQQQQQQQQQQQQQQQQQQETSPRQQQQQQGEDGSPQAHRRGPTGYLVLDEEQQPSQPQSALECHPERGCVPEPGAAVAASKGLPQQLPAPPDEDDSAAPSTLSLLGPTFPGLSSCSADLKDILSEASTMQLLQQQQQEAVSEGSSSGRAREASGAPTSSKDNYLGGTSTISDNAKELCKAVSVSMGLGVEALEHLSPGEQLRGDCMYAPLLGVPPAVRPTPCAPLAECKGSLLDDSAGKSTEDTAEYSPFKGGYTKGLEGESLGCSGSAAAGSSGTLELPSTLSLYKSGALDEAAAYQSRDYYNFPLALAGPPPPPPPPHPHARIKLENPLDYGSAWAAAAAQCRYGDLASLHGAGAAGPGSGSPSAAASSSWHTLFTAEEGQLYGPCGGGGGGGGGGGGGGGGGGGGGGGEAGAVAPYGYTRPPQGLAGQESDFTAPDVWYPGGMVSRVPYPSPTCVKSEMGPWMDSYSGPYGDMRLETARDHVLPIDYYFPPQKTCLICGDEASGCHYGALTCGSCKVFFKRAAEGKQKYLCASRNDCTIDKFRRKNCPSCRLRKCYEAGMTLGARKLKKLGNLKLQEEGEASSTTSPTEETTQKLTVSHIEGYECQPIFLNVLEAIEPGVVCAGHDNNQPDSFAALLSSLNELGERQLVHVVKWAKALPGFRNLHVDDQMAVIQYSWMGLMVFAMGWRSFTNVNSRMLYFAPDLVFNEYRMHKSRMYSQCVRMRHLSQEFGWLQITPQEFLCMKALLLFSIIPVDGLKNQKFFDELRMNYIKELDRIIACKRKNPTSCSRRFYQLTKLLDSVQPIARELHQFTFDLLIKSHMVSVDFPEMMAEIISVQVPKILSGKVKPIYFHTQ

**Q.** Which outcome [1] does the source give for `OCCOCCOCCO` here?
**A.** The outcome was “inactive”.

**Q.** And the outcome [2]?
**A.** Its outcome is “inactive”.

**Q.** For `CCCCCCCCCCCCCCCCOS(=O)(=O)O`, which AC50 [3] is on record?
**A.** The AC50 was 44.5 µM (active).

**Q.** What about the outcome [1] of the same molecule?
**A.** The outcome was “inactive”.

**Q.** For `CC(C)C(=O)Nc1ccc([N+](=O)[O-])c(C(F)(F)F)c1`, which outcome [4] is on record?
**A.** Its outcome is “inactive”.

**Q.** And the outcome [5]?
**A.** Its outcome is “inactive”.

**Q.** And the outcome [6]?
**A.** The outcome was “inactive”.

**Q.** And the outcome [7]?
**A.** The outcome was “inactive”.

**Q.** What about the outcome [8] of the same molecule?
**A.** Its outcome is “inactive”.

**Q.** And the outcome [9]?
**A.** Its outcome is “inactive”.

**Q.** And the outcome [10]?
**A.** Its outcome is “inactive”.

**Q.** What about the outcome [11] of the same molecule?
**A.** Its outcome is “inactive”.

**Q.** What about the outcome [12] of the same molecule?
**A.** Its outcome is “inactive”.

**Q.** What about the outcome [13] of the same molecule?
**A.** The outcome was “inactive”.

**Q.** And the outcome [14]?
**A.** Its outcome is “inactive”.

**Q.** With `FC(F)C(F)(F)COCC1CO1` (configuration not stated) as the molecule, how does the AC50 [3] read?
**A.** Its AC50 is 19.8 µM (active).

**Q.** With `CCCCOC(=O)c1ccccc1` as the molecule, how does the outcome [1] read?
**A.** The outcome was “inactive”.

**Q.** And the outcome [2]?
**A.** The outcome was “inactive”.

**Q.** With `CCc1cccc(CC)c1N` as the molecule, how does the outcome [1] read?
**A.** Its outcome is “inactive”.

**Q.** And the outcome [2]?
**A.** The outcome was “inactive”.

**Q.** Which outcome [1] does the source give for `OCc1ccccc1` here?
**A.** The outcome was “inactive”.

**Q.** For `Cc1nc(-c2ccccn2)ncc1C(=O)Nn1cc(C)c2cc(F)ccc21`, which outcome [1] is on record?
**A.** The outcome was “inactive”.
